Consider seven compounds from PubChem BioAssay (EPA / NIEHS).

Calls of active or inactive are those of the source. How the source made its calls: active means hit-call score of the fitted dose curve at least 0.9, where 1 is the maximum; inactive means score below 0.9.

Test [1] is described as follows: APR_HepG2_CellLoss_72hr: Apredica 72-hour HepG2 Assay for Cell Loss (AID 2282915). The note with it: high-content imaging. In a few lines:
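HepG2 cells exposed 72 h to compound at 0.39–200 uM (10 concentrations, duplicate) in 0.5% DMSO. Fixed with 3.7% formaldehyde and Hoechst 33342-stained. Imaged at 20x; nuclear count gives cell number, fitted bidirectionally versus DMSO.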

Test [2] can be described thus: APR_HepG2_P-H2AX_72hr: Apredica 72-hour HepG2 Assay for H2AX Phosphorylation (AID 2282916).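 Further: phospho-histone H2A.x immunostain intensity per cell marking DNA damage.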 The note with it: imaging, actives raise or lower the signal. In a few lines: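 HepG2; cpd 0.39–200 uM ×10 conc, duplicates; 0.5% DMSO; 72 hr. Fix 3.7% formaldehyde 30 min RT, 0.5% Triton X-100 10 min. Anti-phospho-H2A.x 1:200 + Hoechst 2 ug/mL, 60 min RT; ArrayScan imaging.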

The nature of test [3]: APR_HepG2_MitoMembPot_72hr: Apredica 72-hour HepG2 Assay for Mitochondrial Membrane Potential (AID 2282917). The note with it: imaging, actives raise or lower the signal. A digest of the protocol:
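HepG2 cells dosed 72 hr with compound at 0.39–200 uM in duplicate, 0.5% v/v DMSO final. Mitochondria stained with 250 nM MitoTracker Red CMXRos for 30 min before formaldehyde fixation, imaged by high-content fluorescence; bidirectional fit versus DMSO.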

The nature of test [4]: APR_HepG2_MitoticArrest_72hr: Apredica 72-hour HepG2 Assay for Mitotic Arrest (AID 2282918). The note with it: high-content imaging, actives raise or lower the signal. A digest of the protocol: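 HepG2 cells treated 72 h at 0.39–200 uM, 0.5% DMSO final; formaldehyde-fixed, stained with Hoechst 33342 and phospho-histone H3 antibody, imaged by high-content fluorescence; bidirectional fit versus DMSO.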

Test [5] in a line: APR_HepG2_MicrotubuleCSK_72hr: Apredica 72-hour HepG2 Assay for Microtubule CSK Stabilty (AID 2282919). The note with it: HepG2 microtubule cytoskeleton, high-content imaging, actives raise or lower the signal. A digest of the protocol:
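HepG2 cells were exposed 72 hr to compound at 0.39–200 uM in duplicate (0.5% DMSO final), then fixed and permeabilized. Alpha-tubulin immunofluorescence was imaged by high-content microscopy, with bidirectional fitting against DMSO and taxol as positive control.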

A short description of test [6]: APR_HepG2_P-H2AX_24hr: Apredica 24-hour HepG2 Assay for H2AX Phosphorylation (AID 2282920). The note with it: high-content imaging, actives raise or lower the signal. A digest of the protocol: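 HepG2 cells dosed 24 h at 0.39–200 uM (10 points, duplicate, 0.5% DMSO final). Formaldehyde-fixed and permeabilized, then immunostained for phospho-H2A.x with Hoechst. Fluorescence quantified by high-content imaging, fitted bidirectionally versus DMSO.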

Test [7] can be described thus: APR_HepG2_StressKinase_72hr: Apredica 72-hour HepG2 Assay for Stress Kinase (AID 2282921). The note with it: HepG2 stress kinase (phospho-c-Jun) imaging, actives raise or lower the signal. A digest of the protocol: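 Dose 0.39–200 uM (10 pts, duplicate), 0.5% DMSO; 72 h; fix 3.7% formaldehyde 30 min RT; Triton permeabilize; anti-phospho-c-Jun/Cy3 + Hoechst 60 min RT; image 20x; fit gain/loss vs DMSO.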

Test [8] is described as follows: APR_HepG2_StressKinase_24hr: Apredica 24-hour HepG2 Assay for Stress Kinase (AID 2282922). The note with it: HepG2 stress kinase (phospho-c-Jun) imaging, actives raise or lower the signal. A digest of the protocol: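 HepG2 cells exposed 24 h to 0.39–200 uM compound in duplicate (0.5% v/v DMSO final). Cells fixed in 3.7% formaldehyde, permeabilized and immunostained for phospho-c-Jun; read by high-content fluorescence imaging, fitted bidirectionally against DMSO.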

Test [9] can be described thus: APR_HepG2_p53Act_72hr: Apredica 72-hour HepG2 Assay for p53 Activation (AID 2282923).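 Further: average cellular p53 protein immunofluorescence intensity in HepG2 cells.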 The note with it: high-content imaging, actives raise or lower the signal. A digest of the protocol:
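10-pt conc. 0.39–200 uM, duplicate, 0.5% DMSO; 72 hr exposure; 3.7% formaldehyde fix, 0.5% Triton perm; sheep anti-p53/Cy5 + Hoechst; ArrayScan 20x, 6 images/well; gain/loss fit vs DMSO.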

Test [10] in a line: APR_HepG2_MitoMass_72hr: Apredica 72-hour HepG2 Assay for Mitochondrial Mass (AID 2282924).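 Further: MitoTracker Red CMXRos stain intensity per cell imaged as mitochondrial mass.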 The note with it: high-content imaging, actives raise or lower the signal. In a few lines:
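HepG2 cells dosed 72 hr at 0.39–200 uM (0.5% DMSO), in duplicate. MitoTracker Red CMXRos 250 nM loaded 30 min before formaldehyde fixation; high-content fluorescence imaging, bidirectional fit versus DMSO.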

A short description of test [11]: APR_HepG2_NuclearSize_72hr: Apredica 72-hour HepG2 Assay for Nuclear Size (AID 2282925). The note with it: high-content imaging, actives raise or lower the signal. In a few lines: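 HepG2 cells dosed 72 h at 0.39–200 uM (10 concentrations, duplicate) in 0.5% v/v DMSO final. Fixed, Hoechst 33342-stained nuclei imaged; nuclear diameter measured by automated image analysis. Bidirectional fit versus DMSO.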

Test [12] can be described thus: ATG_CRE_CIS: Attagene CIS-FACTORIAL HepG2 Assay for human cAMP Responsive Element (CRE) binding protein 3 (AID 2282926). The note with it: HepG2 CRE cis-reporter, Attagene multiplexed mRNA; actives raise or lower the signal. In a few lines: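 HepG2 cells transiently transfected with cis-element-driven multiple reporter transcription units; CRE reporter mRNA measured 24 h after dosing by RT-PCR, 6-FAM labelling, HpaI digestion and capillary electrophoresis. Bidirectional fit versus DMSO baseline.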

In test [13] the target is CCAAT/enhancer-binding protein beta (Homo sapiens) (UniProt P17676). Kind of test: ATG_C_EBP_CIS: Attagene CIS-FACTORIAL HepG2 Assay for human CCAAT/Enhancer Binding Protein (C/EBP) beta (AID 2282927). The note with it: HepG2 Attagene cis-factorial transcription factor reporter; actives raise or lower the signal. A digest of the protocol: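 HepG2 transiently transfected with multiplexed reporter units under cis-regulatory promoters reporting endogenous C/EBPb activity. After 24 h exposure, reporter mRNA assayed by RT-PCR, fluorescent labelling, HpaI digestion and capillary electrophoresis; bidirectional fitting versus DMSO.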
CCAAT/enhancer-binding protein beta (Homo sapiens), sequence (P17676 whole entry, looked up): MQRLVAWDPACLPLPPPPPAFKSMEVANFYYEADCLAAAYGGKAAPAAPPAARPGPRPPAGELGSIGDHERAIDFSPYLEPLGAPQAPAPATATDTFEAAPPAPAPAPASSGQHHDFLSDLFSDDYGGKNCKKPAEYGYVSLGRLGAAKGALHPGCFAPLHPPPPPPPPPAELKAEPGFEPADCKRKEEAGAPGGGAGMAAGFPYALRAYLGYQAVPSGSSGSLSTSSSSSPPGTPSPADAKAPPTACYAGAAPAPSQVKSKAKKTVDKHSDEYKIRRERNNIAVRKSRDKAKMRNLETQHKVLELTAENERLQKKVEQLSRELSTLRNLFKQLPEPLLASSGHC

Test [14] in a line: ATG_CMV_CIS: Attagene CIS-FACTORIAL HepG2 Assay for human CMV (Internal Marker) (AID 2282928).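 Further: endpoint acts as a background internal control marker rather than a target.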 The note with it: HepG2 CMV promoter reporter, transcription factor profiling; actives raise or lower the signal. A digest of the protocol:
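Cell system: HepG2, transiently transfected multiple reporter units under cis promoters. Exposure: 24 h. Detection: RT-PCR, FAM labeling, HpaI digestion, capillary electrophoresis. Analysis: bidirectional, DMSO baseline.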

Test [15] concerns the target Aryl hydrocarbon receptor (Homo sapiens) (UniProt P35869). Kind of test: ATG_Ahr_CIS: Attagene CIS-FACTORIAL HepG2 Assay for human Aryl Hydrocarbon Receptor (Ahr) (AID 2282930). The note with it: HepG2 AhR cis-factorial reporter transcription; actives raise or lower the signal. In a few lines:
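HepG2 cells transiently transfected with cis-element-driven multiplexed reporter units; endogenous AhR activity read as reporter mRNA 24 h after dosing, via RT-PCR, 6-FAM labelling, HpaI digestion and capillary electrophoresis. Bidirectional fit relative to DMSO.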

Test [16] in a line: ATG_AP_1_CIS: Attagene CIS-FACTORIAL HepG2 Assay for human Activator Protein 1 (AP-1) (AID 2282931). The note with it: HepG2 Attagene cis-factorial AP-1 reporter mRNA; actives raise or lower the signal. In a few lines: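 Endogenous transcription-factor activity in human HepG2 liver cells is read through a cis-promoter reporter transcript, sampled 24 h after dosing. Detection uses RT-PCR with capillary electrophoresis; values come from bidirectional fitting relative to DMSO.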

Test [17] in a line: ATG_AP_2_CIS: Attagene CIS-FACTORIAL HepG2 Assay for human Activator Protein 2 (AP-2) (AID 2282932). The note with it: HepG2 AP-2 cis-reporter, Attagene transcription factor profiling; actives raise or lower the signal. In a few lines: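 HepG2 cells transiently transfected with cis-element reporter units and exposed for 24 h. Reporter mRNA measured by RT-PCR, FAM labelling, HpaI digestion and capillary electrophoresis. Changes in either direction fitted relative to DMSO.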

A short description of test [18]: ATG_BRE_CIS: Attagene CIS-FACTORIAL HepG2 Assay for human Bone Morphogenetic Protein (BMP) Response Element (BRE) (AID 2282933). The note with it: HepG2 BMP response element reporter, Attagene transcription factor profiling; actives raise or lower the signal. A digest of the protocol:
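Endogenous transcription factor activity read in transiently transfected HepG2 cells after 24 h chemical exposure. Bidirectional curve fitting against DMSO; readout is reporter transcript level by RT-PCR with capillary electrophoresis of labelled products.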

The target of test [19] is Retinoic acid receptor alpha (Homo sapiens) (UniProt P10276). The test can be described thus: ATG_DR5_RAR_CIS: Attagene CIS-FACTORIAL HepG2 Assay for human Retinoic Acid Receptor Alpha (RARE), DR5 submotif (AID 2282934). The note with it: HepG2 Attagene cis-factorial RARE DR5 reporter, mRNA; actives raise or lower the signal. In a few lines:
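HepG2 cells transiently transfected with multiplexed reporter units; DR5 cis-element drives reporter through endogenous transcription factors. After 24 h dosing, reporter mRNA quantified by RT-PCR, fluorescent labeling, HpaI digestion and capillary electrophoresis; bidirectional fitting versus DMSO.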

A short description of test [20]: ATG_DR4_LXR_CIS: Attagene CIS-FACTORIAL HepG2 Assay for human Liver X Receptor (LXR), DR4 submotif (AID 2282929). The note with it: HepG2 Attagene DR4 cis-reporter, mRNA transcription; actives raise or lower the signal. In a few lines: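 Cells were transfected with multiple reporter transcription units, exposed to chemicals for 24 hours, then lysed for RNA. Reporter mRNA induction was measured by RT-PCR with capillary electrophoresis detection and fitted in both directions relative to DMSO.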

Aryl hydrocarbon receptor (Homo sapiens), sequence (P35869 whole entry, looked up): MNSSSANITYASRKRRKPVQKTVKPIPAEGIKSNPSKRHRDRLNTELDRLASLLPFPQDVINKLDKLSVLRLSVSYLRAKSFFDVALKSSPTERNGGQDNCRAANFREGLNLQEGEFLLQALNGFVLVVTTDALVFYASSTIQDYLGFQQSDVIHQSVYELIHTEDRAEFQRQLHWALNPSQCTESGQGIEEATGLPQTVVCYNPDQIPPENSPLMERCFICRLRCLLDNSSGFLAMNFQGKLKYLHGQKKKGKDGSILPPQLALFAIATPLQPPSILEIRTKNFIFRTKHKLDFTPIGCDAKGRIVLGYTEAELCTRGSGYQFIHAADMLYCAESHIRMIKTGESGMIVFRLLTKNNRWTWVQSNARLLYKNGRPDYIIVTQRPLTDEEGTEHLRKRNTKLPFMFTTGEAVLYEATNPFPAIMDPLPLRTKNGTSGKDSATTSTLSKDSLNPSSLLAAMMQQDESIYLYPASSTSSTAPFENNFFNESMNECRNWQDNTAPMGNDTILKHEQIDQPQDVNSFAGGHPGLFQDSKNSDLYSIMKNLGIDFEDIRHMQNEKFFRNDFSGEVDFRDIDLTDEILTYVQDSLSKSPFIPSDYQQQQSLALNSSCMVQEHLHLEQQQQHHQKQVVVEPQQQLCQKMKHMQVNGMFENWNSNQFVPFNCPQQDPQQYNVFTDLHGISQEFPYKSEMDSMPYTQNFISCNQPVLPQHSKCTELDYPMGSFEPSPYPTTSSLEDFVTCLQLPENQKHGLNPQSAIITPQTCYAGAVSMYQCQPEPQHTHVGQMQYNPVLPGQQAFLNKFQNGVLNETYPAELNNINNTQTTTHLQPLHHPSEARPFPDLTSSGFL
Retinoic acid receptor alpha (Homo sapiens), sequence (P10276 whole entry, looked up): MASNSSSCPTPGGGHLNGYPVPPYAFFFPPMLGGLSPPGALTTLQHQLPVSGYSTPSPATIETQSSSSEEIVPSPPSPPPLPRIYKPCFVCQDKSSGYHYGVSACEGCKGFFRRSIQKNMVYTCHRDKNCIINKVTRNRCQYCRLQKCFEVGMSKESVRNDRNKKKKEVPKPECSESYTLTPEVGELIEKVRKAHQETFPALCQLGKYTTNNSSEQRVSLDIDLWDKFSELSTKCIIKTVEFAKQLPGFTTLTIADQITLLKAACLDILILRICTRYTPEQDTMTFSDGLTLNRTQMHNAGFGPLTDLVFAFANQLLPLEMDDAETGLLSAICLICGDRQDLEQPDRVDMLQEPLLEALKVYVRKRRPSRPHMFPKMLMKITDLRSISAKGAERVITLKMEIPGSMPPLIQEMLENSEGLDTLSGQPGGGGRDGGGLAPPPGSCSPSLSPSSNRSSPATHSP

Turning to `COc1cc(Cl)c(OC)cc1Cl`, the compound was classed as inactive in test [1], in test [2], in test [3], in [4], in test [5] and in [6]. The compound was classed as inactive in [7], in test [8], in test [9], in test [10], in [11] and in [12]. Further, the result in test [13], in test [14], in test [15], in [16], in [17] and in [18] was inactive. For the same compound, in test [19], the outcome was inactive.

With `N#Cc1c(Cl)cccc1Cl`, the compound was classed as inactive in test [1], in test [2], in test [3], in test [4], in test [5] and in test [6]. In addition, the result in test [8], in test [9], in test [10], in [11], in [12] and in test [13] was inactive. For the same compound, the call in test [14], in test [20], in test [15], in test [16], in [17] and in test [18] was inactive.

As for `O=P(O)(O)CCCl`, the outcome in test [1], in test [2], in [3], in test [4], in test [5] and in [6] was inactive. Further, the outcome in test [7], in [8], in [9], in test [10], in test [11] and in [12] was inactive. The result in [13], in test [14], in [15], in test [17], in test [18] and in test [19] was inactive.

One may read the AC50 as the concentration at which the activity in the assay is half-maximal. Turning to `CN=C=S`, the AC50 in test [1] was 49.2 µM (active); in test [12], 13.7 µM (active); in [13] it was 15.4 µM (active); in [18], 16.5 µM (active). The compound was called inactive in [2], in test [3], in test [4], in test [5], in test [6] and in [7]. Moreover, the outcome in [8], in test [9], in [10], in test [11], in test [14] and in test [15] was inactive. Besides, the compound was called inactive in test [17] and in test [19].

With `COP(=S)(OC)SCn1nnc2ccccc2c1=O`, the AC50 in test [1] was 100 µM (active); in test [12], 18.8 µM (active); in test [13] it was 6.88 µM (active); in [18], 13.3 µM (active). The call in test [2], in test [3], in test [4], in [5], in test [6] and in test [7] was inactive. The call in [8], in test [9], in [10], in test [11], in test [14] and in [20] was inactive. The call in [15], in [17] and in [19] was inactive.

`CC1(C)CON(Cc2ccccc2Cl)C1=O`: the result in test [1], in test [2], in test [3], in test [4], in [5] and in test [6] was inactive. Moreover, the compound was classed as inactive in [7], in test [8], in test [9], in test [10], in test [11] and in test [12]. In addition, the result in [13], in test [14], in test [20], in test [15], in test [16] and in test [17] was inactive. Further, the compound was classed as inactive in [18] and in [19].

Take `Clc1cccc(C(Cl)(Cl)Cl)n1`: the compound was called inactive in test [1], in [2], in test [3], in test [4], in test [5] and in test [6]. The outcome in test [7], in test [8], in test [9], in test [10], in test [11] and in test [12] was inactive. The outcome in test [13], in test [14], in [15], in [16], in test [17] and in test [18] was inactive.
